Assay outcomes as filed in PubChem.
Compounds with a hit are over-represented: about 19% of the library has one in this group of screens.
IL1B secr inh = qHTS for Inhibitors of Inflammasome Signaling: IL-1-beta AlphaLISA Primary Screen; 4.7% of 360,000 active; activity change, % at 57.5 µM; THP-1 LPS/ATP IL-1B secretion, AlphaLISA, 16 h; hits give low values; in the data active = activity change below about -50%; inconclusive = mostly about -30% to -49%
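Secreted IL-1B measured by AlphaLISA bead assay after 16 h compound exposure of THP-1 cells; compounds (final up to 57.5 uM) added 1 h before LPS (250 ng/mL) and ATP (1.25 mM) stimulation; lower signal means less secretion.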
DT40 TDP1 no CPT = qHTS for Inhibitors of human tyrosyl-DNA phosphodiesterase 1 (TDP1): qHTS in cells in absence of CPT | DT40 Tdp1-/- hTDP1 cells, no CPT, ATP luminescence, 48 h | 15% of 420,000 active | Potency, µM (titrated, usually from 46.2 µM), hits mostly inhibitors | AID 686978, 2013; also: nearly all actives have a fitted effect of over 55% in size
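Compound effects on proliferation are scored in DT40 Tdp1-/-;hTDP1 cells in the absence of CPT. ATP levels (CellTiter-Glo luminescence) are recorded after a ≥48 hr, 37 °C incubation.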
HT1080 IDH1KD tx = qHTS for induction of synthetic lethality in tumor cells producing 2HG: qHTS for the HT-1080-IDH1KD cell line; 2% of 360,000 active; HT-1080 IDH1 knockdown viability, ATP luminescence, 48 h; AID 686971, 2013; Potency, µM (doses to about 46.1 µM), hits mostly cytotoxic
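CellTiter-Glo luminescence after 48 h compound exposure at 37 degrees C of IDH1-knockdown HT-1080 cells in 5% FBS RPMI. %Activity scaled between DMSO wells and cell-free media wells, with curves fitted and assigned curve classes.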
HT1080NT lethal = qHTS for induction of synthetic lethality in tumor cells producing 2HG: qHTS for the HT-1080-NT fibrosarcoma cell line | AID 686970, 2013 | 1.6% of 360,000 active | Potency, µM (top dose mostly 46.1 µM), hits mostly cytotoxic | HT-1080-NT fibrosarcoma viability, CellTiter-Glo ATP luminescence, 48 h;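 also: NT is the 2HG producing partner of a matched IDH1 knockdown line; nearly all actives have a fitted effect of over 55% in size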
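Toxicity toward the 2HG-producing NT line was scored as %Activity, normalised to DMSO and no-cell wells, from CellTiter-Glo luminescence after 48 hours' treatment.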
TDP1 cell CPT = qHTS for Inhibitors of human tyrosyl-DNA phosphodiesterase 1 (TDP1): qHTS in cells in presence of CPT. chicken DT40 Tdp1-/-;hTDP1 cells + 20 nM CPT, ATP luminescence, 48 h. 12% of 420,000 active. Potency, µM (doses to about 46.2 µM), actives largely listed as inhibitors. AID 686979, 2013; also: nearly all actives have a fitted effect of over 55% in size
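Chicken DT40 Tdp1-/- cells stably complemented with human TDP1 were seeded at 400 cells/well in medium containing 20 nM camptothecin, exposed to pin-transferred compounds, and grown at 37 °C for at least 48 hr. Viability was read as ATP luminescence.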
Hits are given with their value; – = inactive; ? = inconclusive; · = no result given; [ ] = remark or other dose. Unless noted, calls follow the shape of the dose curve; as a rule, active = well fitted curve in the direction sought with a large enough effect; inconclusive = small, poorly fitted or top-dose-only effect, or another doubt; inactive = no such curve, though single readings can be large; an effect the other way counts as inactive or inconclusive.

SMILES	IL1B secr inh	DT40 TDP1 no CPT	HT1080 IDH1KD tx	HT1080NT lethal	TDP1 cell CPT
COc1ccc(-c2cc(C)cc3c2OC(CNC(=O)/C=C/c2ccncc2)C3)nn1 (stereo not drawn)	·	?	·	·	–
COC(=O)Cn1c(=NC(=O)c2cccc(OC)c2)sc2cc(OC)ccc21	–	23µM	–	–	–
O=C(CN1C(=O)COc2ccc(S(=O)(=O)N3CCOCC3)cc21)NCc1ccco1	–	–	–	–	–
CC(=O)NNc1nc(-c2ccccc2)cs1	–	?	–	–	21µM
COc1ccccc1-c1cc(C(=O)Nc2cccnc2)no1	–	0.46µM	0.25µM	0.32µM	0.46µM
COc1cccc(CNC(=O)C(CC(C)C)NS(=O)(=O)c2ccc3c(c2)oc(=O)n3C)c1 (stereo not drawn)	·	–	·	·	–
COc1cc(CNc2ccc3[nH]c(=O)[nH]c3c2)ccc1OCc1cccc(C)c1	-76	?	–	?	?
COc1ccccc1CCC(=O)Nc1ccc2c(c1)c(=O)n(C)n2-c1cccs1	–	3.7µM	?	?	3.7µM
NS(=O)(=O)c1ccc(NCc2c(F)cccc2Cl)cc1	–	?	–	–	–
Cc1ccc(N(CC(=O)NCCSCc2ccco2)S(C)(=O)=O)cc1	–	–	–	–	–
C[C@H]1CN([C@@H](C)CO)S(=O)(=O)c2ccc(Br)cc2O[C@H]1CN(C)C(=O)Cc1ccccn1	–	–	–	–	–
CCOC(=O)c1sc(NC(=O)Nc2cccc(Cl)c2)cc1C	-76	9.2µM	?	?	10µM
O=C(Oc1ccc(/C=N/Nc2nc(N3CCCCC3)nc(N3CCCCC3)n2)cc1)c1ccco1	–	16µM	–	–	?
COc1ccc(/C=C/C(=O)c2ccc[nH]2)c(OC)c1OC	–	?	–	–	–
O=C(Cc1ccccc1)NCC(=O)N1CCN(c2ccc(F)cc2)CC1	–	?	–	–	–
Cc1ccc2cc(CCNC(=O)c3cccc([N+](=O)[O-])c3)c(=O)[nH]c2c1C	–	16µM	–	–	23µM
CSc1ccc(S(=O)(=O)NCC(=O)OCC(=O)NCc2cccs2)cc1[N+](=O)[O-]	-66	–	–	–	–
FC(F)(F)c1ccc(N2CCN(c3ncnc4c3nnn4Cc3ccccc3Cl)CC2)cc1	–	?	–	–	?
Fc1ccccc1NC(=S)N1CCN(c2ccccn2)CC1	–	–	–	–	–
Cc1cccc(C)c1OCC(O)CNS(=O)(=O)c1ccccc1C(=O)N1CCCCC1 (stereo not drawn)	–	20.6µM	–	–	18.4µM
Cn1c(NCc2cccnc2)nc2cc(-c3ccc(C(=O)N4CCOCC4)cc3)sc2c1=O	–	?	–	–	?
CC(C)(C)c1ccc(C(=O)Nc2ccc(C(=O)OCc3cc(=O)n4ccsc4n3)cc2)cc1	·	21µM	·	·	21µM
C/C(CC(=O)Nc1cccc(F)c1)=N\NC(=O)c1ccncc1	–	–	–	–	–
O=C(C1=C[C@H](c2csc3ccccc23)C[C@H](OCCCCO)O1)N1CCN(Cc2ccccc2)CC1	–	?	–	–	26µM
CCCn1c(=NC(=O)c2ccco2)c(C(=O)OCC)cc2c(=O)n3ccccc3nc21	?	?	–	–	?
O=C(CN1C(=O)/C(=C/c2ccccc2)SC1=S)N1CCN(CCc2ccccn2)CC1	–	12µM	–	–	8.2µM
COc1ccc(C(C(=O)Nc2ccc(C(C)C)cc2)N(Cc2ccco2)C(=O)CC2NC(=O)NC2=O)cc1 (stereo not drawn)	-70	?	–	–	?
O=C(Nc1cc(-c2ccc(Cl)cc2)no1)c1ccc(F)cc1	·	–	·	·	–
O=C(CSc1nc2c(cnn2-c2cccc(Cl)c2)c(=O)[nH]1)NCCC1=CCCCC1	–	–	–	–	–
